The test system of experiment [1] is U-2932. Nature of the experiment: growth inhibition by drug alone (1 - RLU/untreated control) (fraction); higher = stronger inhibition. The settings on record: 177Lu-lilotomab satetraxetan 0 ug/ml. The procedure, abridged: (§1)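 A radiolabelled anti-CD37 antibody conjugate (~600 MBq/mg) was applied for 18 h at 0.5 µg/ml to RIVA and 1 µg/ml to U-2932 cells, with untreated cells run alongside. All cells were washed and seeded at 3,000 cells/well onto library-printed plates at 10/100 nM (RIVA) or 10/1,000 nM (U-2932). Growth inhibition was based on RealTime-Glo luminescence compared with untreated no-drug wells. Daily reads began on day 3 after 1 h at 37°C, with each value being 1 − RLU/mean of the 48 such wells on that plate.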

The test system of experiment [2] is RIVA. The description is as above. To be noted: 177Lu-lilotomab satetraxetan 0 ug/ml. The procedure, abridged: as §1
The test system of experiment [3] is U-2932. Description: growth inhibition by drug plus 177Lu-lilotomab satetraxetan (1 - RLU/untreated control) (fraction); higher = stronger inhibition. The settings on record: 177Lu-lilotomab satetraxetan 1 ug/ml. The procedure, abridged: as §1
Experiment [4] deals with RIVA. Described as above. To be noted: 177Lu-lilotomab satetraxetan 0.5 ug/ml. The procedure, abridged: as §1

Molecules are shown by their SMILES.

Take `O=C(/C=C/c1cccnc1)NCCCCC1CCN(C(=O)c2ccccc2)CC1`: the “growth inhibition by drug alone” value was found to be 0.935 in the experiment with U-2932 [1] (10 nM, time (day): 3); 0.894 in the experiment with U-2932 [1] (10 nM, time (day): 4); 0.825 in the experiment on U-2932 [1] (10 nM, time (day): 5); 0.783 with U-2932 [1] (10 nM, time (day): 6); 0.982 in the experiment on U-2932 [1] (1000 nM, time (day): 3); 0.985 in the experiment on U-2932 [1] (1000 nM, time (day): 4). Further, the “growth inhibition by drug alone” value was 0.984 with U-2932 [1] (1000 nM, time (day): 5); 0.985 in the experiment on U-2932 [1] (1000 nM, time (day): 6); 0.983 in the experiment on RIVA [2] (10 nM, time (day): 3); 0.983 in the experiment with RIVA [2] (10 nM, time (day): 4); 0.982 in the experiment with RIVA [2] (10 nM, time (day): 5); 0.979 with RIVA [2] (10 nM, time (day): 6). The “growth inhibition by drug alone” value came out at 0.981 with RIVA [2] (100 nM, time (day): 3); 0.982 in the experiment with RIVA [2] (100 nM, time (day): 4); 0.982 in the experiment with RIVA [2] (100 nM, time (day): 5); 0.98 in the experiment on RIVA [2] (100 nM, time (day): 6). In addition, the “growth inhibition by drug plus 177Lu-lilotomab satetraxetan” value with U-2932 [3] (10 nM, time (day): 3) came out at 0.909; with U-2932 [3] (10 nM, time (day): 4), 0.859; with U-2932 [3] (10 nM, time (day): 5), 0.812; in the experiment with U-2932 [3] (10 nM, time (day): 6), 0.758; in the experiment with U-2932 [3] (1000 nM, time (day): 3) it was 0.984; with U-2932 [3] (1000 nM, time (day): 4), 0.985. Further, the “growth inhibition by drug plus 177Lu-lilotomab satetraxetan” value was determined as 0.986 with U-2932 [3] (1000 nM, time (day): 5) and 0.988 in the experiment on U-2932 [3] (1000 nM, time (day): 6).

In the case of `O=C(NCCCNc1nc(Nc2cccc(NC(=O)N3CCCC3)c2)ncc1I)c1cccs1`, the “growth inhibition by drug plus 177Lu-lilotomab satetraxetan” value worked out at 0.198 in the experiment with U-2932 [3] (10 nM, time (day): 3); 0.238 in the experiment with U-2932 [3] (10 nM, time (day): 4); 0.304 in the experiment with U-2932 [3] (10 nM, time (day): 5); 0.353 in the experiment with U-2932 [3] (10 nM, time (day): 6); 0.223 with U-2932 [3] (1000 nM, time (day): 3); 0.302 in the experiment on U-2932 [3] (1000 nM, time (day): 4). For the same compound, the “growth inhibition by drug plus 177Lu-lilotomab satetraxetan” value in the experiment with U-2932 [3] (1000 nM, time (day): 5) stood at 0.491; in the experiment with U-2932 [3] (1000 nM, time (day): 6), 0.618.

For the compound `COc1cc2ncnc(Nc3cccc(Br)c3)c2cc1OC`, the “growth inhibition by drug plus 177Lu-lilotomab satetraxetan” value is -0.0269 in the experiment with U-2932 [3] (10 nM, time (day): 3); -0.00153 with U-2932 [3] (10 nM, time (day): 4); 0.00885 in the experiment on U-2932 [3] (10 nM, time (day): 5); 0.0642 in the experiment with U-2932 [3] (10 nM, time (day): 6); -0.0997 with U-2932 [3] (1000 nM, time (day): 3); 0.0384 in the experiment on U-2932 [3] (1000 nM, time (day): 4). The “growth inhibition by drug plus 177Lu-lilotomab satetraxetan” value was 0.0191 with U-2932 [3] (1000 nM, time (day): 5); 0.0515 in the experiment on U-2932 [3] (1000 nM, time (day): 6); 0.308 in the experiment with RIVA [4] (10 nM, time (day): 3); 0.458 in the experiment with RIVA [4] (10 nM, time (day): 4); 0.483 in the experiment with RIVA [4] (10 nM, time (day): 5); 0.516 in the experiment with RIVA [4] (10 nM, time (day): 6). Besides, the “growth inhibition by drug plus 177Lu-lilotomab satetraxetan” value came to 0.349 in the experiment on RIVA [4] (100 nM, time (day): 3); 0.482 with RIVA [4] (100 nM, time (day): 4); 0.487 in the experiment with RIVA [4] (100 nM, time (day): 5); 0.467 with RIVA [4] (100 nM, time (day): 6).

For `Cn1cc(-c2ccc3nnc(C(F)(F)c4ccc5ncccc5c4)n3n2)cn1`, the “growth inhibition by drug alone” value in the experiment on RIVA [2] (10 nM, time (day): 3) was -0.216; in the experiment with RIVA [2] (10 nM, time (day): 4), -0.252; in the experiment with RIVA [2] (10 nM, time (day): 5), -0.259; in the experiment with RIVA [2] (10 nM, time (day): 6), -0.266; with RIVA [2] (100 nM, time (day): 3), -0.157; in the experiment with RIVA [2] (100 nM, time (day): 4) it was -0.252. Besides, the “growth inhibition by drug alone” value was -0.203 in the experiment with RIVA [2] (100 nM, time (day): 5) and -0.226 in the experiment on RIVA [2] (100 nM, time (day): 6). The “growth inhibition by drug plus 177Lu-lilotomab satetraxetan” value with U-2932 [3] (10 nM, time (day): 3) was -0.0849; with U-2932 [3] (10 nM, time (day): 4), -0.0323; with U-2932 [3] (10 nM, time (day): 5), 0.0158; in the experiment with U-2932 [3] (10 nM, time (day): 6), 0.0612; in the experiment with U-2932 [3] (1000 nM, time (day): 3), -0.131; in the experiment on U-2932 [3] (1000 nM, time (day): 4), -0.0707. For the same compound, the “growth inhibition by drug plus 177Lu-lilotomab satetraxetan” value in the experiment on U-2932 [3] (1000 nM, time (day): 5) was -0.0177; in the experiment with U-2932 [3] (1000 nM, time (day): 6), 0.142; in the experiment with RIVA [4] (10 nM, time (day): 3), 0.285; in the experiment on RIVA [4] (10 nM, time (day): 4), 0.449; in the experiment with RIVA [4] (10 nM, time (day): 5) it was 0.457; with RIVA [4] (10 nM, time (day): 6), 0.453. The “growth inhibition by drug plus 177Lu-lilotomab satetraxetan” value amounted to 0.342 in the experiment on RIVA [4] (100 nM, time (day): 3); 0.401 with RIVA [4] (100 nM, time (day): 4); 0.428 with RIVA [4] (100 nM, time (day): 5); 0.429 in the experiment with RIVA [4] (100 nM, time (day): 6).

In the case of `N#CC(c1ccnc(NCCc2cccnc2)n1)c1nc2ccccc2s1` (stereo not given) [JNK Inhibitor V], the “growth inhibition by drug alone” value was -0.0956 in the experiment with U-2932 [1] (10 nM, time (day): 3); -0.056 with U-2932 [1] (10 nM, time (day): 4); -0.0395 in the experiment on U-2932 [1] (10 nM, time (day): 5); 0.0624 with U-2932 [1] (10 nM, time (day): 6); -0.154 with U-2932 [1] (1000 nM, time (day): 3); -0.122 in the experiment with U-2932 [1] (1000 nM, time (day): 4). Further, the “growth inhibition by drug alone” value is -0.116 in the experiment on U-2932 [1] (1000 nM, time (day): 5); -0.143 with U-2932 [1] (1000 nM, time (day): 6); -0.285 with RIVA [2] (10 nM, time (day): 3); -0.269 in the experiment with RIVA [2] (10 nM, time (day): 4); -0.297 with RIVA [2] (10 nM, time (day): 5); -0.462 in the experiment with RIVA [2] (10 nM, time (day): 6). Also, the “growth inhibition by drug alone” value is -0.33 with RIVA [2] (100 nM, time (day): 3); -0.412 in the experiment with RIVA [2] (100 nM, time (day): 4); -0.338 in the experiment with RIVA [2] (100 nM, time (day): 5); -0.441 with RIVA [2] (100 nM, time (day): 6). Also, the “growth inhibition by drug plus 177Lu-lilotomab satetraxetan” value is -0.113 in the experiment on U-2932 [3] (10 nM, time (day): 3); -0.0825 in the experiment with U-2932 [3] (10 nM, time (day): 4); -0.0367 in the experiment with U-2932 [3] (10 nM, time (day): 5); 0.103 in the experiment on U-2932 [3] (10 nM, time (day): 6); -0.0869 with U-2932 [3] (1000 nM, time (day): 3); -0.00408 in the experiment with U-2932 [3] (1000 nM, time (day): 4). Also, the “growth inhibition by drug plus 177Lu-lilotomab satetraxetan” value in the experiment with U-2932 [3] (1000 nM, time (day): 5) worked out at 0.0113; in the experiment with U-2932 [3] (1000 nM, time (day): 6) it was 0.0923.

Take `Cc1ccc(Nc2nccc(N(C)c3ccc4c(C)n(C)nc4c3)n2)cc1S(N)(=O)=O` [Pazopanib]: the “growth inhibition by drug alone” value is 0.149 in the experiment with RIVA [2] (10 nM, time (day): 3); 0.0444 in the experiment on RIVA [2] (10 nM, time (day): 4); -0.0206 with RIVA [2] (10 nM, time (day): 5); -0.258 with RIVA [2] (10 nM, time (day): 6); 0.117 in the experiment with RIVA [2] (100 nM, time (day): 3); 0.0561 in the experiment on RIVA [2] (100 nM, time (day): 4). The “growth inhibition by drug alone” value in the experiment with RIVA [2] (100 nM, time (day): 5) was 0.0246; in the experiment on RIVA [2] (100 nM, time (day): 6), -0.0758. Besides, the “growth inhibition by drug plus 177Lu-lilotomab satetraxetan” value in the experiment on U-2932 [3] (10 nM, time (day): 3) is 0.0594; in the experiment on U-2932 [3] (10 nM, time (day): 4) it was 0.0779; with U-2932 [3] (10 nM, time (day): 5), 0.0787; with U-2932 [3] (10 nM, time (day): 6), 0.118; in the experiment on U-2932 [3] (1000 nM, time (day): 3) it was -0.00732; in the experiment on U-2932 [3] (1000 nM, time (day): 4), 0.0799. Further, the “growth inhibition by drug plus 177Lu-lilotomab satetraxetan” value in the experiment with U-2932 [3] (1000 nM, time (day): 5) is 0.0706; in the experiment with U-2932 [3] (1000 nM, time (day): 6), 0.00785; in the experiment with RIVA [4] (10 nM, time (day): 3) it was 0.437; in the experiment on RIVA [4] (10 nM, time (day): 4) it was 0.548; in the experiment on RIVA [4] (10 nM, time (day): 5), 0.557; with RIVA [4] (10 nM, time (day): 6), 0.564. The “growth inhibition by drug plus 177Lu-lilotomab satetraxetan” value was 0.418 in the experiment with RIVA [4] (100 nM, time (day): 3); 0.47 in the experiment on RIVA [4] (100 nM, time (day): 4); 0.488 with RIVA [4] (100 nM, time (day): 5); 0.477 in the experiment with RIVA [4] (100 nM, time (day): 6).

The values are drawn from the supplement of paper PMC6897291.
